Source: PubChem (National Center for Advancing Translational Sciences (NCATS))
MARV entry inh = blocks Marburg virus binding to or entry into cells; Marburg virus pseudotyped entry inhibition, cell reporter; Potency, µM (top dose mostly 37.8 µM), for the others: at the top dose activity change, negative = inhibition, actives largely listed as inhibitors; 300,000 tested, 1.8% active; AID 540276; calls by dose curve; tested in HEK293 cells; also: potency is read from the fitted curve at half-maximal effect
HCMV inh = inhibitors of human cytomegalovirus. AID 1259415. HFF cells, HCMV-luciferase reporter, 72 h; active compounds read low. 410,000 tested, 4.5% active. activity change, negative = inhibition, % at 57.5 µM; in the data active = activity change below about -60%; inconclusive = no clear call, values can overlap the other calls; inactive = above about -39%
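Cell-based, HFFs, 1000 cells/well, 16 h 37C; cpds in DMSO + HCMV-luc, MOI 1 PFU/cell; 72 h 37C; OneGlo luminescence after 5 min RT; norm. to buffer vs Salinomycin 10uM.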
Vaccinia mCherry = vaccinia inhibition (mCherry reporter); Vaccinia virus mCherry reporter infection, fluorescence; Potency, µM (titrated, usually from 36.5 µM), without a hit: at the highest dose activity change, negative = inhibition, usual class: inhibitors; 310,000 tested, 0.63% active; AID 720579; calls by dose curve; tested in A549 cells; also: potency is read from the fitted curve at half-maximal effect; nearly all actives have a fitted effect of over 35% in size
VACV Venus inh = vaccinia inhibition (Venus reporter); Vaccinia virus Venus reporter expression, fluorescence; Potency, µM (doses to about 36.5 µM), for inactives: at the highest dose activity change, negative = inhibition, usual class: inhibitors; 330,000 tested, 0.46% active; AID 720580; calls by dose curve; tested in A549 cells; also: potency is read from the fitted curve at half-maximal effect; nearly all actives have a fitted effect of over 30% in size
HCV inh = inhibitors of hepatitis C virus infection; Huh7.5.1 HCVcc-Cre infection, luciferase reporter, 44 h; Potency, µM (top dose mostly 41.8 µM), for inactives: at the top dose activity change, negative = inhibition, usual class: inhibitors; 340,000 tested, 3.4% active; AID 651820; active = well fitted inhibition curve with a large enough effect; inconclusive = small, poorly fitted or top-dose-only effect, or another doubt; inactive = no such curve, though single readings can be large or run the other way; also: potency is read from the fitted curve at half-maximal effect
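Whole-lifecycle infectious HCVcc-Cre system; cells 1,000/well, compound then virus (~0.5 moi) added 4 h after plating, 44 h culture. Luciferase read 15 sec following 15 min substrate incubation, room temp.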
LASV entry inh = blocks Lassa virus binding to or entry into cells; Lassa virus pseudotype entry inhibition, cell reporter; 300,000 tested, 1.2% active; Potency, µM (highest dose often 37.9 µM), without a hit: at the top dose activity change, negative = inhibition, hits mostly inhibitors; AID 540256; calls by dose curve; tested in HEK293 cells; also: potency is read from the fitted curve at half-maximal effect; nearly all actives have a fitted effect of over 50% in size
* marks the source's active call; other numbers are inactive results; i = inactive; u = inconclusive; x = not tested or not shown; ! = a repeat was not active; [ ] = remark or other dose. An excerpt weighted towards active compounds, which were near 7.8% of everything screened. % is scaled to controls: 0 for no effect and ±100 for the full control effect.

SMILES	MARV entry inh	HCMV inh	Vaccinia mCherry	VACV Venus inh	HCV inh	LASV entry inh
COc1ccc(C(=O)NC2=NCCS2)cc1	u	103.8	i	-8.2%	2.0%	28.9%[46.1 µM]
CC(=O)Nc1c(C)nn(-c2ccccc2)c1N1CCC(C(=O)Nc2ccc(F)cc2Cl)CC1	x	33.4	-8.1%[7.34 µM]	-0.2%[7.34 µM]	x	5.6%[46.1 µM]
Cc1cccc(C)c1Nc1oc(-c2ccccc2)nc1-c1ccccc1F	u	x	x	x	x	-10.0%[14.3 µM]
CCc1ccc(/C=C2/Sc3ccccc3N(CC(=O)NCC3CCCO3)C2=O)cc1 (stereo not given)	x	11.0	x	x	10µM*	x
CC1=NN(C(C#N)c2ccccc2C)C(C)(C)C1 (stereo not given)	-8.4%	-64.6*	i	4.8%	27.6%	-1.8%
Cc1cccn2c(=O)c3cc(C(=O)N(Cc4ccccc4)C(C)C)sc3nc12	3.98µM*	-14.0	-6.5%	-7.1%	x	u
CCOc1ccc2[nH]c3c(NCCOC)ncnc3c2c1	x	27.1	x	x	-10.5%	x
COc1ccc(Br)cc1/C=N/NC(=O)c1ccc(COc2ccc3c(c2)CCC3)o1	u	73.1	-24.9%	-16.0%	u	22.6%
COc1ccccc1C(NC(=O)C1CCCCC1)c1c(O)ccc2ccccc12 (stereo not given)	u	-102.0*	i	-3.5%	2.8%	5.2%
COCCCNC(=O)c1ccc(Cn2c(=O)c3ccccc3n(Cc3c(C)cc(C)cc3C)c2=O)cc1	-11.9%[46.1 µM]	-3.1	-9.2%	-8.6%	x	5.6%[46.1 µM]
CSc1nc(N)nc2c1ncn2CC(=O)Nc1ccc(C)c(C)c1	x	-29.7	-27.3%	u	3.55µM*	x
COC(=O)CC1=C(C(=O)OC)[C@H](c2cccc(OCC(N)=O)c2)C(C#N)=C(N)O1	-29.8%	x	x	x	x	x
CCCCC(=O)Nc1nnn(CCC)n1	13.7%	8.3	i	-2.7%	22.6%	3.8%
O=C(O)c1cc(N/N=C/c2ccc3c(c2)OCO3)ccc1Cl	2.51µM*	97.9	-17.0%	-7.8%	5.1%	u
CCc1nnc(NC(=O)CSc2ccc(-c3nc4ccccc4[nH]3)cn2)s1	24.7%	-93.6*	u	0.6%	-1.0%	u
CCc1ccccc1N1C(=O)N(Cc2cccc(Cl)c2)c2ccccc2S1(=O)=O	x	-104.7*	-1.3%	-0.9%	x	-23.1%[46.1 µM]
Nc1nc2ccc([N+](=O)[O-])cc2[nH]1	x	-34.1	i	-13.9%	-4.9%	x
COc1cc2c3c(c1)c(C1=NC(=S)NC1=O)c(O)n3C(C)(C)C=C2C	-18.1%	9.4	x	x	3.7%	0.8%
CCc1ccc(NC(=O)Cn2c(=O)n(-c3ccc(OC)cc3)c(=O)c3ccc(C(=O)NCc4ccc(C)cc4)cc32)cc1	16.3%[46.1 µM]	-3.8	u	u	x	5.3%[46.1 µM]
CNc1ccccc1C(=O)N1CCc2c([nH]c3ccccc23)C1=O	x	x	-10.5%	-4.9%	x	x
O=C(Nc1cccc(F)c1)c1ccc2c(c1)N(Cc1ccccc1)C(=O)c1ccccc1S2(=O)=O	u	-88.6*	-23.7%	-16.9%	x	-19.6%[46.1 µM]
CC(=O)N1CCCc2cc(S(=O)(=O)N3CCN(c4ccccc4F)CC3)ccc21	x	-27.4	-4.6%	-11.9%	x	-9.7%[46.1 µM]
COC(=O)Cn1c(=O)c2cccn2c2cccnc21	12.5%[46.1 µM]	-30.0	-3.8%	-2.8%	x	4.5%[46.1 µM]
CC(CC(O)C1OC1(C)C)C1CCC2(C)C3=CCC4C(C)(C)C(=O)CCC4(C)C3CC[C@@]12C (stereo not given in full)	x	x	-15.1%	-6.8%	x	x
O=C(c1ccc2c(c1)N(Cc1ccc(Cl)cc1)C(=O)c1ccccc1S2(=O)=O)N1CCN(Cc2ccccc2)CC1	u	7.7	-14.4%	-21.2%	x	u
SMILES	MARV entry inh	HCMV inh	Vaccinia mCherry	VACV Venus inh	HCV inh	LASV entry inh
COc1ccc(C(=O)N/N=C/c2ccccn2)cc1OC	-19.9%	-39.3	-4.6%	-8.0%	-12.0%	16.5%
O=C(NCc1ccc2c(c1)OCO2)C1CCC(CNc2c(N3CCCC3)c(=O)c2=O)CC1 (stereo not given)	-2.1%	-83.5*	3.3%	-5.7%	8.3%	x
COc1ccccc1CN1CCC(n2cc(C(=O)N3CCCCC3)nn2)CC1	x	x	-15.1%	-11.1%	x	x
COc1ccccc1C(=O)Nc1c(C(=O)N2CCN(c3ccccc3F)CC2)oc2ccccc12	x	-17.1	-16.0%	-14.8%	x	6.9%[46.1 µM]
Cc1ccc(NC(=S)N/N=C/c2ccc([N+](=O)[O-])s2)cc1	u	-74.3*	10µM*	u	u	17.8µM*
Cc1ccc(NC(=O)COC(=O)c2ccco2)cc1	x	15.3	x	x	2.8%	x
Cc1cc(C)c(S(=O)(=O)N2CCN(C(=O)C3COc4ccccc4O3)CC2)c(C)c1 (stereo not given)	x	8.0	x	x	11.2µM*	x
CCOc1cc2c3c(c1)C(C)CC(C)(C)N3C(=O)C2=O (stereo not given)	u	-36.3	i	-2.2%	x	-19.3%[14.3 µM]
CCC(O)(CC)C(=O)NN(C(=O)CCl)c1ccccc1	u	-93.7*	-8.8%	-17.4%	-13.2%	-27.3%
CC(=O)c1cccc(NC(=O)C2CCCN(S(=O)(=O)c3ccc(F)cc3)C2)c1 (stereo not given)	-12.0%	-19.4	-0.1%	-0.8%	u	-10.9%
Nc1ccc(Nc2ccccc2N)cc1	-22.9%	17.9	12.1%	-3.9%	11.2µM*	u
COc1ccc(-c2nnc(NC(=O)c3ccc(S(=O)(=O)N4COCC4(C)C)cc3)o2)cc1	u	-62.5*	-24.9%	u	u	u
CN(C)c1ncnc2sc(-c3ccccc3)cc12	u	36.6	i	-3.0%	11.2µM*	-0.2%[46.1 µM]
COc1cc(Cl)c(C)cc1NS(=O)(=O)c1c(C)nc2sccn2c1=O	x	15.8	-24.8%	-17.6%	x	-7.1%[46.1 µM]
COc1cc2c(cc1OC)[C@@H]1O[C@](CCCCN3C(=O)c4ccccc4C3=O)(C2)OC2=C1C(=O)CC(C)(C)C2	-8.8%[14.2 µM]	x	x	x	x	x
O=C1N(Cc2cccc(Cl)c2)C[C@@H]2C[C@@H](c3cccn3-c3ccccn3)N3CCC[C@@]123	u	-33.6	-10.9%	-8.0%	6.31µM*	u
COc1ccc(-c2csc(Nc3ccc(S(N)(=O)=O)cc3)n2)cc1	-9.8%	-29.6	x	x	5.01µM*	u
COc1ccc(CCNC(=O)c2c([S-])n(-c3ccc(C)cc3)c3cccc[n+]23)cc1	u	u	-17.9%	-13.2%	11.2µM*	u
Cc1csc(NC(=O)CSc2nnc3ncccn23)n1	3.9%	-86.8*	x	x	3.8%	3.7%
COc1ccc(NC(=O)c2oc3ccc(S(=O)(=O)N(C)C4CCCCC4)cc3c2C)cc1Cl	x	-77.4*	-13.2%	-11.7%	x	11.9%[46.1 µM]
CCCC(O)c1nnc(Nc2cccc(Cl)c2)s1 (stereo not given)	x	-0.9	x	x	x	x
Cc1ccccc1NC(=S)N1CCCN(Cc2ccc(F)cc2)C1	x	-32.2	x	x	-23.9%	x
Cc1cccc(N2CCN(C(=O)c3cc(S(=O)(=O)N4CCC(C)CC4)cn3C)CC2)c1C	x	u	-9.4%[7.34 µM]	-9.6%[7.34 µM]	x	-22.2%[46.1 µM]
O=C(NCC1CC1)c1ccc2sc([C@H]3C[C@H](O)[C@@H](CO)O3)nc2c1	x	-102.0*	-10.1%	-11.4%	x	x
Cc1cccc(N2CCN(C(c3cccs3)c3nnnn3C(C)(C)C)CC2)c1C (stereo not given)	11.6µM*!	u	i	6.8%	-6.1%	u
